Target: TNPO2
Assay: pooled miR-30 sensor sort-seq; sequence = guide strand
Details: shRNA

First: TTCTCTAGAATTGCTGACCCAG
Second: AATCTTATAAAACATGTCCCGA
The sensor-assay potency score (higher = more potent) of the first is higher: -0.678 for the first, -0.983 for the second.

Compared with TGAGTCTTTGAGCAGCTGCAGG, TTTGAGTTTATCCTGCACGATG is higher in sensor-assay potency score (higher = more potent): -1.5 for the first, -1.1 for the second.

Compared with TTGTCTTCGTCCTTGAGCTCAT, TTTGAGCAGCTGCAGGACCTGC is lower in sensor-assay potency score (higher = more potent): 0.165 for the first, -1.11 for the second.

Compared with TTGTTCTTGAGGATGAGGCCAC, TTGAAGAACTGCAGGAACTTGG is lower in sensor-assay potency score (higher = more potent): -0.289 for the first, -0.371 for the second.

Compared with TCATCTTCTGACTTGAGTCTGG, TTTTCCAGCAGTGTCTTGGGTG is lower in sensor-assay potency score (higher = more potent): 0.0435 for the first, -0.0437 for the second.

Target: TOMM40L
Assay: as above
Details: shRNA

First: TACATCTTTGCATAGACGGTGC
Second: TAGTCTGTCATACCAGAGCATG
The sensor-assay potency score (higher = more potent) of the first is higher: 0.000587 for the first, -1.7 for the second.

Compared with TTTGGAACCTCTGATAGTCTGT, TCTGATAGTCTGTCATACCAGA is lower in sensor-assay potency score (higher = more potent): 0.397 for the first, -0.753 for the second.

Compared with TGTGGTAGTAACTTGCATGGGC, TAGACGGTGCAGCTCATCGAAG is lower in sensor-assay potency score (higher = more potent): 1.17 for the first, -1.14 for the second.

First: TAAGAGGTAAAGAAGCTCCTTC
Second: TTACTATCCACCAAGCCTCTAA
The sensor-assay potency score (higher = more potent) of the first is higher: 0.51 for the first, -0.326 for the second.

Going from TATACCATAGAACACATCCACC to TACCAAATCCAGCACATCCAGG, the sensor-assay potency score (higher = more potent) rises from -1.17 to -1.16.

Going from TTTCTCTAATGTTCAGACCTGG to TTATACCATAGAACACATCCAC, the sensor-assay potency score (higher = more potent) rises from -0.359 to -0.126.

Target: TOP1MT
Assay: as above
Details: shRNA

Going from TTCTTCTCCAGGACACTCCTGG to TATTCATGATCTAACATCCTCC, the sensor-assay potency score (higher = more potent) falls from 0.134 to 0.13.

Going from TTTTGCTGTAGATCTTCTCCAC to TTCTGAACGCTCTCGGTCCAAG, the sensor-assay potency score (higher = more potent) falls from 0.12 to -1.34.

Going from TTTTTCTTGGTGACCATCTAAA to TCATTGAAGAAGTTCTTCCGGA, the sensor-assay potency score (higher = more potent) rises from -1.15 to 0.332.

First: TTGTAGGTCCGGAACACCTTGG
Second: TTGTTGTGTATTCATGATCTAA
The sensor-assay potency score (higher = more potent) of the first is higher: -0.571 for the first, -0.885 for the second.

Going from TTTGCCTGGATCTTCGTCTGGA to TGTAGGATAAGATCTTAGCTGC, the sensor-assay potency score (higher = more potent) rises from 0.141 to 0.167.

First: TTGTCCACAAAGTATCTGTGGA
Second: TTGTTCTCCTCCTTGTCCGTGG
The sensor-assay potency score (higher = more potent) of the first is higher: 0.0397 for the first, -0.327 for the second.

Target: TP53I13
Assay: as above
Details: shRNA

Going from TTGGCCTTCAAGCTCCCTGGGG to TGAGCCTCTGTCCTGGAGCTGG, the sensor-assay potency score (higher = more potent) falls from -0.75 to -1.27.

Compared with TCGGAAGTTTCTGTGCAGCCGT, TTGAACAGACACAGCCCCCTGG is higher in sensor-assay potency score (higher = more potent): -0.684 for the first, 0.146 for the second.

With TAGCCATACAAGCATAGGCCAG the sensor-assay potency score (higher = more potent) was -1.71.
